RmlC RmlD mix: mixture blocks RmlC and RmlD coupled enzyme activity. RmlC/RmlD coupled enzyme inhibition, 384-well mixture HTS. hit rate 0.39% among 110,000. AID 1532. inhibition, % at 5.5 µM; in the data active = inhibition above about 30%, passing the limit was not always enough; inconclusive = no clear call, values can overlap the other calls
HIV RNase H inh-1: inhibitors of HIV-1 reverse transcriptase RNase H. P04585. RT-RNase H RNA/DNA duplex cleavage, fluorescence. inhibition, % at 10 µM. hit rate 1.9% among 65,000. AID 565; in the data active = inhibition above about 50%
HIV RNase H inh-2: confirmation of HIV-1 reverse transcriptase RNase H inhibitors; shares compounds with HIV RNase H inh-1; inhibition, % at 10 µM; hit rate 39% among 1,000; AID 651; Recombinant RT RNase H, fluorescent RNA/DNA duplex cleavage; in the data active = inhibition above about 48%; inconclusive = no clear call, values can overlap the other calls
* marks the source's active call; other numbers are inactive results; ? = inconclusive; . = no result shown. Only a selection was taken, and hits are over-represented in it overall.

SMILES | RmlC RmlD mix | HIV RNase H inh-1 | HIV RNase H inh-2
N#Cc1nc(-c2cccc(Cl)c2)oc1NCc1cccnc1 | -19 | . | .
O=c1c2ccccc2sn1-c1cc(S(=O)(=O)N2CCOCC2)ccc1N1CCOCC1 | 9 | 95* | 61*
CC(Cc1ccc(O)c(O)c1)C(C)Cc1ccc(O)c(O)c1 (configuration not stated) | -15 | 99* | 59*
CC(=O)c1ccc(NC(=O)c2cnn3c(C(F)F)cc(C4CC4)nc23)cc1 | 13 | . | .
CN(C)c1ccc(N=Cc2c(O)n(CCC3=CCCCC3)c(=O)[nH]c2=O)cc1 | -14 | 58* | 51*
COc1ccc(C(=O)N2CC3(CC(c4ccc(Cl)cc4)=NO3)C[C@H]2C(=O)NCC(N)=O)cc1 (some centres not stated) | -12 | . | .
CC(C)(C)NC(=O)C(c1ccccn1)N(C(=O)C1CSC(=O)C1)c1ccc(F)cc1 (configuration not stated) | -28 | . | .
Cc1cc(C)cc(CC(Cc2nc3ccccc3[nH]2)c2nc3ccccc3[nH]2)c1 (configuration not stated) | 1 | . | .
COc1cc(O)oc1C=Nc1ccc(Oc2ccccc2)cc1 | -8 | . | .
O=C(CSc1ccc2nnc(-c3ccc(Cl)cc3)n2n1)N1CCN(c2ccccc2)CC1 | . | 60* | 48
COc1ccc(CN2CN=C(Nc3nc4ccccc4s3)NC2)cc1 | 8 | . | .
O=C(Nc1ccccc1)c1ccc2nc(-c3ccco3)c(-c3ccco3)nc2c1 | -26 | 100* | 28
C/C=C\C(=O)Nc1cccc(C2=NOC3(C2)C[C@@H](C(N)=O)N(C(=O)c2ccc(OC)cc2)C3)c1 (some centres not stated) | 7 | . | .
Cc1ccc(S(=O)(=O)Nc2cc(C(=O)Nc3cc(C)cc(C)c3)ccc2Cl)cc1 | 9 | . | .
Cc1ccc(NC2c3ncccc3C(=O)N2c2ccccc2C)cc1C (configuration not stated) | 14 | 56* | 11
Cc1cc(NC(=O)CSc2ccc(-c3nc4cc(C)c(C)cc4[nH]3)cn2)no1 | -39 | 70* | 72*
O=C(NC1CC1)C1=C[C@@H](c2c[nH]c3ccccc23)C[C@@H](OCc2ccc(CO)cc2)O1 | 4 | . | .
COC(=O)c1ccc(COC(=O)c2ccc(-n3cnnn3)cc2)o1 | 3 | -22 | .
c1ccc(Cn2nnc(-c3ccccc3)n2)cc1 | 5 | . | .
Cn1nc(C(=O)NCc2ccccn2)c2ccccc2c1=O | -8 | -11 | .
O=C(CSc1ncn[nH]1)c1ccccc1 | 5 | 70* | 67*
CC(CNC(=O)CC(C)(C)C)NC(=O)CC(C)(C)C (configuration not stated) | 8 | . | .
Nc1nc(-c2ccco2)c(-c2ccco2)s1 | -14 | -6 | .
c1coc(-c2nc(-c3ccco3)c(-c3ccco3)nc2-c2ccco2)c1 | -47 | 86* | -1
Cc1cccc(C(C)Nc2ccc([N+](=O)[O-])cn2)c1 (configuration not stated) | -9 | . | .
SMILES | RmlC RmlD mix | HIV RNase H inh-1 | HIV RNase H inh-2
Cc1cnc(NC(=O)c2c(O)c3cccc4c3n(c2=O)CCC4)s1 | 3 | -6 | .
Cc1ccc(N2C(=O)C3C(C2=O)C2C=CC3C23CC3)cc1 (configuration not stated) | -1 | 1 | .
O=C(Nc1ccc(N2CCOCC2)cc1)c1ccc2nc(-c3ccco3)c(-c3ccco3)nc2c1 | 0 | 91* | 63*
Cn1c(=O)c2c(SCc3cccc(C(F)(F)F)c3)nc(-c3ccco3)nc2n(C)c1=O | -10 | 37 | .
O=C(Nc1ccccc1)c1sc2cc(C(F)(F)F)cnc2c1-c1cccs1 | -14 | . | .
CSc1ccccc1NC(=O)COc1ccccc1Cl | -24 | . | .
Oc1ccccc1C(=S)N1CCCCCC1 | 4 | 38 | .
CCc1ccccc1NC(=O)C(CC)Sc1nc2cc3c(cc2c(=O)n1Cc1ccco1)OCO3 (configuration not stated) | -13 | 78* | -12
CC(C)(C)C(=O)Nc1ccnc(-c2cccnc2)n1 | -32 | . | .
CCC(C)(C)n1nnnc1C(c1ccc(O)c(OC)c1)N1CCN(c2nc3ccccc3s2)CC1 (configuration not stated) | 2 | 56* | 42
O=C(CN1C(=O)COc2ccccc21)N(Cc1ccccc1)Cc1ccccn1 | -7 | 84* | 39
CC(NC(=O)CNC(=O)OCc1ccccc1)C(=O)N1CC(O)CC1C(=O)OCc1ccccc1 (configuration not stated) | 1 | 66* | 39
O=C(CCCN1C(=O)c2cccc3cccc(c23)C1=O)N1CCc2ccccc2C1 | -7 | . | .
C[C@@H](C(=O)N1CCN(C(=O)OC(C)(C)C)CC1)n1cc(CCCN=C(NC(=O)OC(C)(C)C)NC(=O)OC(C)(C)C)nn1 | -12 | . | .
Cc1cc(NC(=O)CN2CCc3ccccc3C2)nc2c1c(=O)oc1ccccc12 | . | 58* | 48
CC(C)COCC1CC2(CC(C)(c3csc(N)n3)OC2=O)C(=O)O1 (configuration not stated) | . | 1 | .
O=C(NCc1ccco1)c1cccnc1-c1nc2ccccc2s1 | . | 85* | 63*
O=C(COC(=O)c1ccc(Br)o1)Nc1cccc(S(=O)(=O)N2CCCCCC2)c1 | 4 | . | .
CCCCC1=CC2=CC(=O)C(C)(OC(=O)CC)C(=O)C2=CN1C1CCCC1 (configuration not stated) | 13 | . | .
